The list is not random: actives were taken first. Their share in the collection is about 17%.
TDP1 inh: blocks human tyrosyl-DNA phosphodiesterase 1 | Q9NUW8 | actives 0.28% (n = 350,000) | recombinant TDP1, AlphaScreen DNA substrate cleavage | Potency, µM (titrated, usually from 130 µM), without a hit: top-dose activity change, negative = inhibition, hits mostly inhibitors | AID 485290; note: % is set by controls: 0 for no effect and ±100 for the full control effect; nearly all actives have a fitted effect of over 40% in size
Target sequence (Q9NUW8 whole entry, looked up): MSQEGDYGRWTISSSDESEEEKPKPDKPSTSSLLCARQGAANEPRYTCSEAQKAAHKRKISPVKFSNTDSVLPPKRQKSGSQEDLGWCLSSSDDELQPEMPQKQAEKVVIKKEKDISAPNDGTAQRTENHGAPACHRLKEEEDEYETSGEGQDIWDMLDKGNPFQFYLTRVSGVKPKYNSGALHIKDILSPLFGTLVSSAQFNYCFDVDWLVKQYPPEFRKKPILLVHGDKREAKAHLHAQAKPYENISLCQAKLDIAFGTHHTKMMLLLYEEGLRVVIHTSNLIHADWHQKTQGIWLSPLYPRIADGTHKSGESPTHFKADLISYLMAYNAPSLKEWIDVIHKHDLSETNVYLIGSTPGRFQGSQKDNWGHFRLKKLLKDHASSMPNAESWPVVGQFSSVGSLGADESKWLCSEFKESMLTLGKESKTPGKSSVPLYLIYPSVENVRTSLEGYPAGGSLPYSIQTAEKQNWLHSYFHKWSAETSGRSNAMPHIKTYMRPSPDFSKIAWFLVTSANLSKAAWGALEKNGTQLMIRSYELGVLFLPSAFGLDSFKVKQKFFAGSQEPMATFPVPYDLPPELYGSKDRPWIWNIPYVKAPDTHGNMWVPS
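Tdp1 1 nM final; 15 min RT w/ cpd; substrate 15 nM, 5 min; beads 10 ug/ml, 10 min; AlphaScreen read. Neg ctrl: no enzyme.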
DT40 TDP1 CPT: DT40-hTDP1 cell growth loss with CPT; AID 686979; actives 12% (n = 420,000); Potency, µM (top dose mostly 46.2 µM), for inactives: at the highest dose activity change, negative = growth inhibition, hits mostly inhibitors; chicken DT40 Tdp1-/-;hTDP1 cells + 20 nM CPT, ATP luminescence, 48 h; note: % is set by controls: 0 for no effect and ±100 for the full control effect; nearly all actives have a fitted effect of over 55% in size
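Cell growth measured by CellTiter-Glo luminescence after a minimum 48 h, 37 C compound exposure with 20 nM CPT in Tdp1-knockout DT40 cells stably expressing hTDP1, seeded 400/well; qHTS titration format.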
TDP1 cell noCPT: qHTS for Inhibitors of human tyrosyl-DNA phosphodiesterase 1 (TDP1): qHTS in cells in absence of CPT; Potency, µM (series often up to 46.2 µM), without a hit: top-dose activity change, negative = growth inhibition, actives largely listed as inhibitors; DT40 Tdp1-/- hTDP1 cells, no CPT, ATP luminescence, 48 h; actives 15% (n = 420,000); note: % is set by controls: 0 for no effect and ±100 for the full control effect; nearly all actives have a fitted effect of over 55% in size
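Readout: luminescence from CellTiter-Glo after 30 min in the dark at RT. Cells: DT40 Tdp1-/- with stable hTDP1, 400/well. Exposure: compounds alone, ≥48 hr, 37 °C.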
ClpP mod: qHTS Assay for Activators of ClpP | ATP-dependent Clp protease proteolytic subunit (Bacillus subtilis (strain 168)), P80244 | Potency, µM (titrated, usually from 57.5 µM), inactives show at the top dose activity change, negative = active | actives 1.9% (n = 340,000) | purified B. subtilis ClpP, FRET peptide cleavage, 20 min; active = well fitted falling curve with a large enough effect; inconclusive = small, poorly fitted or top-dose-only effect; inactive = no such curve, though single readings can be large or run the other way; note: the source files actives as falling curves though it sought activators and does not explain the sign; nearly all actives have a fitted effect of over 65% in size
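ClpP 10 microg/mL final, pH 8 Tris/KCl buffer with BSA, glycerol, Tween-20; compound pinned in; FRET-FV substrate; RT 20 min; Ex320/Em430; ΔFRET vs ADEP 5.8 microM, DMSO, no enzyme.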
* hit, by the source's call; ? = inconclusive; / = not tested or not shown; ! = not confirmed by another sample; [ ] = another dose, or the depositor's remark. Unless noted, calls come from the whole dose curve; as a rule, active = well fitted curve in the direction sought with a large enough effect; inconclusive = small, poorly fitted or top-dose-only effect, or another doubt; inactive = no such curve, though single readings can be large; an effect the other way counts as inactive or inconclusive. Potency is the fitted concentration of half-maximal effect.

SMILES	TDP1 inh	DT40 TDP1 CPT	TDP1 cell noCPT	ClpP mod
CC(C)Oc1cccc(C(=O)Nc2ccc3oc(-c4ccccc4)nc3c2)c1	2%	?	21µM*	5%
CC12CCC(C(=O)NNC(=O)c3ccccc3)(OC1=O)C2(C)C (stereo not given)	5%	-12%	4%	1%
COC(=O)CCc1sc(Nc2ccccc2)nc1-c1ccc(OC)cc1	7%	?	16µM*	-6%
CCOCCCN(Cc1cc2cc(C)cc(C)c2[nH]c1=O)C(=O)N(CC)CC	5%	15µM*	16µM*	-15%
COc1ccc(CCN(Cc2cc3cc(C)cc(C)c3nc2Cl)C(=O)C2CC2)cc1	-9%	?	16µM*	?
OC(c1ccccc1)c1nc2ccccc2[nH]1 (stereo not given)	/	-1%	-8%	16µM*
O=C(Nc1ccc2c(c1)CCCN2C(=O)c1cccs1)c1cccc(C(F)(F)F)c1	-1%	13µM*	9.2µM*	2%
CCOc1ccc(S(=O)(=O)c2cn(Cc3ccccc3C)c3ccc(OC)cc3c2=O)cc1	9%	15µM*	12µM*	?
O=c1c(O)c(-c2cc(O)c(O)c(O)c2)oc2cc(O)cc(O)c12	/	11µM*!	18µM*	1%
CCn1cc(C(=O)O)c(=O)c2cc(F)c(N3CCNCC3)nc21	7%	?	?	-11%
CCN(CC)S(=O)(=O)c1cccc(S(=O)(=O)c2cccc(S(=O)(=O)N(CC)CC)c2)c1	2%	21µM*	18µM*	-2%
CC[C@@H]1[C@H]2CCCC(=O)N3CC[C@@H](C[C@H]1O)[C@@H]23	/	-9%	0%	-5%
CC(C)[C@H](NC(=O)c1ccccc1F)C(=O)Nc1ccc(F)c(F)c1	/	5%	-12%	-1%
CSc1ncc(Cl)c(C(=O)N(Cc2ccc(C(C)C)cc2)C2CCS(=O)(=O)C2)n1 (stereo not given)	0%	?	?	-4%
OC(CN1CCOCC1)c1ccc(F)cc1 (stereo not given)	-1%	5%	-6%	-1%
COc1cc(NC(=O)CNS(=O)(=O)c2cccs2)cc(OC)c1OC	4%	-3%	-22%	0%
COc1ccc(Br)cc1C(C[N+](=O)[O-])c1c(N)n(C)c(=O)n(C)c1=O (stereo not given)	6%	3.7µM*	3.7µM*	-3%
CC(NC(=O)C1CCOCC1)c1nnc2n1CCN(Cc1ccc3ccccc3c1)CC2 (stereo not given)	/	15%[9.04 µM]	-16%	/
Cc1nc(SCc2nc3ccc(C(=O)c4ccccc4)cc3[nH]2)c2oc3ccccc3c2n1	2%	/	/	/
Oc1ccc(C=NC2CCCCC2)c(O)c1	3%	14%	-12%	/
S=C(NCCC1=CCCCC1)NCc1ccco1	0%	16µM*	10µM*	/
O=C(Cc1ccccc1)NCC(=O)OCC(=O)c1ccc2ccccc2c1	1%	-14%	-20%	28µM*
Cc1ccc(NC(=O)CNc2ccc(OC(C)C)cc2)cc1	10%	?	23µM*	-2%
CN(C(=O)Cn1nc(Cc2cccnc2)c2ccccc2c1=O)c1cccc(C(F)(F)F)c1	1%	-18%	-21%	-4%
CN(C)CCCN(C(=O)COc1ccccc1)c1nc2cc3c(cc2s1)OCCO3	4%	-7%	-30%	2%
CCOc1cc(C(=O)Nc2ccccc2N2CCOCC2)ccc1OCC(=O)N1CCOCC1	2%	?	?	1%
CCCNC(=O)Cn1nc(-c2ccc(C)c(C)c2)c2cnc3ccc(F)cc3c21	5%	?	-21%	-7%
CCOc1cc(CNC(=O)c2ccc3nc(C(C)C)oc3c2)cc(OCC)c1OCC	4%	23µM*	18µM*	-4%

Screening results from PubChem BioAssay.
